{"source": "PubChem BioAssay AID588358", "about": "(NMMLSC, 2011)", "note": "The campaign covered roughly 310,000 compounds. About 1,500 (0.48%) were called active. The entries come from a sample that favours actives as a whole. A number with no mark means an inactive call.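 Rule for the calls: active = binding more than 3 SD below its plate's average and above zero; inconclusive = below that plate limit but binding exactly zero; inactive = the rest.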", "data": [{"target": "Desmoglein-3 (Homo sapiens) (UniProt P32926)", "sequence (P32926 whole entry, looked up, the tested form may be a part)": "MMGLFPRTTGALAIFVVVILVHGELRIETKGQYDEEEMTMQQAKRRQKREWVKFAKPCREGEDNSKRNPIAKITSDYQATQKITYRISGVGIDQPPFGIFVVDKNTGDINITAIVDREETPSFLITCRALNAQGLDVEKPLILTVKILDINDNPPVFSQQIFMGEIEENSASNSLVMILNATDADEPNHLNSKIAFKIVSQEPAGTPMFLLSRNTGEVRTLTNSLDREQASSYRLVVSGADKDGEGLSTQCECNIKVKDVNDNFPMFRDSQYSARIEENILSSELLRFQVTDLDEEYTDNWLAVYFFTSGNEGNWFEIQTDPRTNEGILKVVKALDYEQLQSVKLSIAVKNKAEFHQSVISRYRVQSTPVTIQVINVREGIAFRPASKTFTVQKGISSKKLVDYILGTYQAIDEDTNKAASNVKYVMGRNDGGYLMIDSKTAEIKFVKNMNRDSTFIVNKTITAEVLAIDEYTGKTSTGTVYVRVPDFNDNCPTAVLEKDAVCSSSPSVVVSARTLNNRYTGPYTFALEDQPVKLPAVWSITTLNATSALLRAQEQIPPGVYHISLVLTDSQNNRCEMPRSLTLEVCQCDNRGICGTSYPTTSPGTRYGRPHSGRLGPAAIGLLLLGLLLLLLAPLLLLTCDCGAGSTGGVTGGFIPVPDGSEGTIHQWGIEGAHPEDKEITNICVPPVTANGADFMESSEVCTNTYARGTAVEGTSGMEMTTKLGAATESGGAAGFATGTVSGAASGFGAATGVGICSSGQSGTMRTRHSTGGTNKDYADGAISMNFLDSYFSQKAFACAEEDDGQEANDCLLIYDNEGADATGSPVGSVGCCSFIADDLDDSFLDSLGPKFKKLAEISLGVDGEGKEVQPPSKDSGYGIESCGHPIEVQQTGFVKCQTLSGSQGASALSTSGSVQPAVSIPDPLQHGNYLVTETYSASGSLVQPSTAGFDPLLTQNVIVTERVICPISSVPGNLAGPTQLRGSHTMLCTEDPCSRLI", "experiment": "inhibitors of pemphigus antibody binding to DSG3, primary screen, biochemical, bead-based, flow cytometry, scFv-GFP (AID 588358);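 note: hits lower antibody fragment binding to DSG3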", "conditions": "DSG3-coupled beads, scFv-anti-DSG3-GFP binding, at 10 µM, hits give low values", "values": [{"smiles": "CCC(O)C1CCN(Cc2cn(-c3ccc(OC)cc3)nc2-c2cccc(F)c2)CC1", "note": "(stereo not given)", "binding (percent of control)": "110%"}, {"smiles": "COc1cc(C=NC2CCCCC2)ccc1O", "binding (percent of control)": "106%"}, {"smiles": "COc1ccc(NC(=O)CCCC(=O)c2ccccc2)cc1", "binding (percent of control)": "72.9% (active)"}, {"smiles": "COc1cccc(/C=N/Nc2ccc(Cl)nn2)c1", "binding (percent of control)": "98.6%"}, {"smiles": "COc1ccc(-c2noc(CCC(=O)N3CCN(c4cccc(C)c4)CC3)n2)cc1", "binding (percent of control)": "98.6%"}, {"smiles": "CN(C)c1cc[n+](Cc2ccccc2)cc1", "binding (percent of control)": "99.9%"}, {"smiles": "O=C(CSc1ccc(C(F)(F)F)cc1[N+](=O)[O-])NCCOc1ccccc1", "binding (percent of control)": "87.7% (active)"}, {"smiles": "c1ccc(Cn2nnc3c(NCC4CC4)ncnc32)cc1", "binding (percent of control)": "101%"}, {"smiles": "Nc1nc(SCC(=O)N2CCN(S(=O)(=O)c3ccc(Cl)cc3)CC2)n[nH]1", "binding (percent of control)": "104%"}, {"smiles": "COc1cc(/C=C/C(=O)N2CCc3ccccc3C2)cc(OC)c1OC", "binding (percent of control)": "68.1% (active)"}, {"smiles": "CCOC(=O)c1sc(NC(=O)C(CC)Sc2nccn2C)nc1C", "note": "(stereo not given)", "binding (percent of control)": "83.3% (active)"}, {"smiles": "COc1ccc(/C=C/C(=O)N2CCCC2)cc1OC", "binding (percent of control)": "105%"}, {"smiles": "c1ccc(CNCc2ccc(CNCc3ccccc3)cc2)cc1", "binding (percent of control)": "102%"}, {"smiles": "Cc1csc(SCC(=O)Nc2ccc(C)c(S(=O)(=O)N(C)C)c2)n1", "binding (percent of control)": "100%"}, {"smiles": "COc1ccc(CN(Cc2ccc(OC)cc2)C(=O)c2cccs2)cc1", "binding (percent of control)": "100%"}, {"smiles": "COc1ccc(NC(=O)CN(C)C(=O)c2cc(-c3ccc(C)o3)nc3ccccc23)cc1", "binding (percent of control)": "96.9%"}, {"smiles": "COc1ccc(-c2cn3ccsc3n2)cc1", "binding (percent of control)": "107%"}, {"smiles": "COc1cccc(NC(=O)Nc2ccc(F)cc2)c1", "binding (percent of control)": "99.8%"}, {"smiles": "O=C(O)C(=Cc1ccc([N+](=O)[O-])cc1)CCc1ccccc1", "binding (percent of control)": "103%"}, {"smiles": "Cc1cccc(-c2nc(Nc3ccc(O)cc3)c3ccccc3n2)c1", "binding (percent of control)": "324%"}, {"smiles": "CN(Cc1ccccc1)C(=O)CCC1CCN(C(=O)c2ccco2)CC1", "binding (percent of control)": "91.8%"}, {"smiles": "COc1ccc(NC(=O)CSc2ncnc3[nH]ncc23)cc1", "binding (percent of control)": "106%"}, {"smiles": "COc1cc(/C=C2/C(=O)NN(c3cccc(Cl)c3)C2=O)cc(Br)c1O", "binding (percent of control)": "233%"}, {"smiles": "CCCCN1C(=O)C(CC(=O)NC(c2ccccc2)c2ccccc2)CC(C(=O)N2CCOCC2)=C1C", "note": "(stereo not given)", "binding (percent of control)": "102%"}, {"smiles": "CCOC(=O)c1sc(NC(=O)c2sc(C)nc2C)nc1C", "binding (percent of control)": "96.7%"}, {"smiles": "CN1OC[C@@H]2CN(C(=O)c3ccc(-c4ccccc4)cc3)[C@H](c3ccc(-c4cccc(F)c4)cc3)C[C@@H]21", "binding (percent of control)": "98.8%"}, {"smiles": "Cc1cc(C)n(-c2ccc(C(=O)O)cc2[N+](=O)[O-])n1", "binding (percent of control)": "102%"}, {"smiles": "FC(F)(F)C1CCCN(c2nsc3ccccc23)C1", "note": "(stereo not given)", "binding (percent of control)": "59.3% (active)"}, {"smiles": "COc1ccc(N2CCN(c3ccc([N+](=O)[O-])nc3)CC2)cc1", "binding (percent of control)": "77.8%"}, {"smiles": "Cc1coc2c(O)cc3c(c12)OC1(N2CCCCC2)C(=O)NCCCC31", "note": "(stereo not given)", "binding (percent of control)": "62.7% (active)"}, {"smiles": "COc1ccc(-c2noc(COc3ccc(Cl)c(C)c3)n2)cc1", "binding (percent of control)": "66.6% (active)"}, {"smiles": "O=c1ccc(-c2ccc(S(=O)(=O)Nc3ccccc3)o2)n[nH]1", "binding (percent of control)": "110%"}, {"smiles": "O=C(COC(=O)c1ccc(S(=O)(=O)N2CCCCCC2)cc1)Nc1ccccc1C(F)(F)F", "binding (percent of control)": "109%"}, {"smiles": "COc1cc(-c2nnn(CC(=O)NCc3ccccc3)n2)cc(OC)c1OC", "binding (percent of control)": "89.3%"}, {"smiles": "CCOc1cc(N2CCOCC2)c(OCC)cc1NC(=O)COc1cccc(Cl)c1", "binding (percent of control)": "96.8%"}, {"smiles": "CN1CCN(c2ccncc2S(=O)(=O)N2CCCC2)CC1", "binding (percent of control)": "102%"}, {"smiles": "O=C(COC(=O)/C=C/c1ccc(Cl)cc1)NC1CCS(=O)(=O)C1", "note": "(stereo not given)", "binding (percent of control)": "107%"}, {"smiles": "CCOc1ccc(NC(=O)c2nc(SCC)ncc2Cl)cc1", "binding (percent of control)": "62.8% (active)"}, {"smiles": "CC1(C)OC(=O)C2=C(CC(c3ccccc3)OC2CCc2ccccc2)O1", "note": "(stereo not given)", "binding (percent of control)": "109%"}, {"smiles": "CCCCCCCCC(=O)NCCOc1ccccc1", "binding (percent of control)": "96.9%"}, {"smiles": "COc1cccc(NC(=O)CN(C)C(=O)c2ccccc2CCc2ccccc2)c1", "binding (percent of control)": "108%"}, {"smiles": "CC(=O)c1c(C)n(-c2ccc(C)cc2)c2ccc(O)cc12", "binding (percent of control)": "61.8% (active)"}, {"smiles": "O=S(=O)(c1ccc(Cl)cc1)c1nc(-c2ccccc2F)oc1NCCN1CCOCC1", "binding (percent of control)": "103%"}, {"smiles": "COc1ccc(CCNC(=S)N2CCN(S(=O)(=O)c3ccc(Cl)cc3)CC2)cc1", "binding (percent of control)": "106%"}, {"smiles": "COc1ccc(C(CNC(=O)CSc2ccccc2)N2CCOCC2)cc1", "note": "(stereo not given)", "binding (percent of control)": "100%"}, {"smiles": "CCCc1ccc(S(=O)(=O)N2CCN(C(=O)c3cc(C)on3)CC2)cc1", "binding (percent of control)": "96.3%"}, {"smiles": "CN(c1ccccc1)S(=O)(=O)c1ccc(C(=O)NCc2cccnc2)cc1", "binding (percent of control)": "97.8%"}, {"smiles": "NC(=O)c1c(NC(=O)c2ccccc2)sc2c1CCCC2", "binding (percent of control)": "63.6% (active)"}, {"smiles": "Cc1cccc(C(=O)C(O)(c2ccccc2)C2CCCCC2=O)c1", "note": "(stereo not given)", "binding (percent of control)": "106%"}, {"smiles": "CC(C)C1CCN(C(=O)C2CCC(=O)N(C3CCCCCC3)C2)CC1", "note": "(stereo not given)", "binding (percent of control)": "101%"}, {"smiles": "COc1ccc(-n2cc(CN(C)Cc3n[nH]c(=O)[nH]3)c(-c3cccc(F)c3)n2)cc1", "binding (percent of control)": "103%"}, {"smiles": "CSc1ncccc1C(=O)N1CCCC(Nc2ccc(F)c(F)c2)C1", "note": "(stereo not given)", "binding (percent of control)": "104%"}, {"smiles": "Cc1ccc(C(=O)OCC(=O)NC2CCCCCCC2)cc1C", "binding (percent of control)": "97%"}, {"smiles": "Nc1ccc2nc3c(=O)[nH]c(=S)[nH]c3nc2c1", "binding (percent of control)": "19% (active)"}, {"smiles": "COc1ccc(S(=O)(=O)N(C)C)cc1NC(=O)COC(=O)c1n[nH]c2ccccc12", "binding (percent of control)": "98.8%"}, {"smiles": "Cc1ccc(OCCNC(=O)CCNS(=O)(=O)c2ccc(Br)cc2)cc1", "binding (percent of control)": "107%"}, {"smiles": "CCOC(=O)C1CCN(C(=O)c2ccc3c(=O)n4nc(Nc5ccccc5CC)sc4nc3c2)CC1", "binding (percent of control)": "104%"}, {"smiles": "Cc1nn(CC(=O)Nc2ccc(F)cc2)c(=O)c2ccccc12", "binding (percent of control)": "105%"}, {"smiles": "CC1CCN(S(=O)(=O)c2ccc(S(=O)(=O)NCc3cccnc3)cc2)CC1", "binding (percent of control)": "94.4%"}, {"smiles": "Cc1cc(-c2ccc(S(=O)(=O)N3CCc4ccccc4C3)s2)on1", "binding (percent of control)": "80.5% (active)"}]}]}
